According to PubChem BioAssay AID1458 (National Center for Advancing Translational Sciences (NCATS), 2008):
Among all 210,000 compounds or so, about 5,900 (2.8%) were called active. Not shown: some 5% with an inconclusive outcome. Calls follow the shape of the dose curve; as a rule, active = well fitted activation curve with a large enough effect; inconclusive = small, poorly fitted or top-dose-only effect; inactive = no such curve, though single readings can be large or run the other way. The full list was thinned out, with actives kept by preference.

Assay: qHTS Assay for Enhancers of SMN2 Splice Variant Expression; also: nearly all actives have a fitted effect of over 55% in size; as to activity change, positive = activation: % of control where 0% means no effect
Settings: HEK293 SMN2-luciferase splicing reporter, luminescence, 30-36 h; series mostly up to 46.1 µM; activity change, positive = activation: at the top concentration
In short: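 qHTS luciferase splicing reporter: luminescence rises when SMN2 exon 7 is included in transfected HEK293 cells. Compound exposure lasted 30-36 h at 37C, with 4.5 mM final sodium butyrate as control, followed by a ONE-Glo read.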
Potency is read from the fitted curve at half-maximal effect.

Activity change, positive = activation, inactive:
COCC(=O)N=Nc1c(O)[nH]c2ccccc12 16.4%
Cc1cccc(N(CC(=O)N=Nc2c(O)[nH]c3ccccc23)S(C)(=O)=O)c1C 4.36%
COc1ccccc1CNC(=O)C(Cc1ccccc1)NS(=O)(=O)c1ccc2c(c1)oc(=O)n2C (stereo not given) 4.66%
O=C(NC1CCC(O)CC1)c1ccc(S(=O)(=O)NCc2ccco2)cc1 (stereo not given) 13%
C/C(=N\NS(=O)(=O)c1ccc(Br)cc1)c1cccs1 -8.27%
C/C(=N\NC(=O)COc1c(C)cccc1C)c1cccs1 -0.888%
Cc1c(Cl)cnc(NC(=O)COC(=O)c2ccc(S(=O)(=O)NCc3ccco3)cc2)c1Cl 3.97%
Cc1cccc(C(CC(=O)NCC2(c3ccccc3)CCCC2)c2ccccc2)c1O (stereo not given) -50.4%
CCOc1ccccc1CNCc1c(C(=O)O)c(C)n(Cc2ccc(C)cc2)c1C 2.44%
O=S(=O)(NCC(c1ccccc1)N1CCc2ccccc21)c1ccccc1 (stereo not given) -3.77%
COc1ccc(S(=O)(=O)Nc2cc3c(C(=O)OC(C)C)c(C)oc3c3ccccc23)cc1 4.13%
Cc1cc2oc(C(=O)N(Cc3ccc(Cl)cc3)Cc3ccco3)c(C)c2cc1Cl 8.31%
COc1ccccc1C(=O)Nc1c(C(=O)Nc2ccc(C)cc2)oc2ccccc12 5.31%
Cc1cc(-n2nc(C)cc2C)n2nc(C)c(-c3ccccc3)c2n1 -15.7%
Cc1cc(C)cc(NC(=O)Cn2c(=O)c3ccccc3n3nncc23)c1 7.67%
Cc1cc2n(n1)C(c1cc(C(C)(C)C)c(O)cc1O)Nc1ccccc1-2 (stereo not given) -2.87%
COc1ccc2nc(Nc3nc4ccc(NC(C)=O)cc4s3)sc2c1 -6.86%
COc1cc2c(=O)c(S(=O)(=O)c3ccc(C(C)C)cc3)cn(Cc3ccccc3C)c2cc1OC -15.4%
CCCCS(=O)(=O)c1oc(-c2cccs2)nc1S(=O)(=O)c1ccccc1 -103%
COc1ccc2c(c1OC)C(=O)OC2Nc1nc(-c2ccccc2)cs1 (stereo not given) 26.9%
COc1ccc(-n2c(C)cc(C(=O)CSc3nnc(-c4cccs4)o3)c2C)cc1 -65.5%
Cc1cccc(NC(=O)C2CCCN2S(=O)(=O)c2cccc3nsnc23)c1C (stereo not given) -4.32%
COc1ccc(CNc2nc(-c3ccc(Cl)cc3)cc(C(F)(F)F)n2)cc1 -27.8%
CC(=O)C1C(c2cccc(Oc3ccccc3)c2)NC(=O)NC1(O)C(F)(F)F (stereo not given) 8.81%
COc1ccc(CNc2nc(-c3ccc(Cl)cc3)nn2C(=O)c2ccccc2)cc1 5.14%
CC(NC(=O)c1cc(-c2ccccc2)on1)c1ccccc1 (stereo not given) -1.13%
Cc1ccc(C(=O)NC2CCN(C(=O)N3CCOCC3)CC2)cc1 -9.36%
COc1ccc2c(c1)c(=O)c(C(=O)c1ccccc1)cn2CC(=O)Nc1ccc2c(c1)OCCO2 -7.16%
CC(C)(C)NS(=O)(=O)c1ccc(NC(=O)NC2CCCCC2)cc1 -0.432%
Cc1cc(NC(=O)c2cccc(Cl)c2)ccc1-c1cc2ccccc2oc1=O -3.74%
COC(=O)CSc1nc(C)c2ccc(OC)cc2n1 -3.05%
CCOC(=O)c1cn(Cc2cccc(C)c2)nn1 0.18%
Cc1ccc(S(=O)(=O)N(NC2=NS(=O)(=O)c3ccccc32)C(=O)c2ccccc2)cc1 -33.5%
CCOc1ccc(-c2cc(C)n3nc(C(=O)Nc4ccc(C)c(C)c4)cc3n2)cc1 1.94%
Cn1c(=O)nc2n(-c3ccc(Br)cc3)c3cccc(Cl)c3cc-2c1=O 9.55%
CCOC(=O)c1c(-c2ccc(OC)cc2)oc2ccc(OCc3ccc(C(=O)OC)cc3)cc12 -6.6%
CCSc1ncc(Cl)c(C(=O)Nc2c(C(=O)c3ccccc3)oc3ccccc23)n1 4.69%
O=c1[nH]c(CN2CCOCC2)nc2cc(Cl)ccc12 -2.49%
Cc1ccccc1C(=O)NCc1nc(-c2ccc(Cl)cc2)no1 -15.9%
NS(=O)(=O)c1ccc(NC(=O)COc2ccc(S(=O)(=O)NC3CCCCC3)cc2)cc1 -1.03%

Potency, active:
Cc1[nH]c2ccccc2c1SCC(=O)Nc1nccs1 25.1 µM
Cc1ccnc(NC(=O)c2ccoc2C)c1 15.8 µM
O=C(c1cc(-c2cccs2)on1)N1CCCCC1 14.1 µM
CC(C)c1ccc(Nc2nnc(SCC(=O)c3nnc(-c4ccccc4)o3)s2)cc1 10 µM
C/C(=N\Nc1ncc(Cl)cc1Cl)c1ccc(S(=O)(=O)NCc2ccco2)cc1 12.6 µM
Cn1c(=NC(=O)c2cnccn2)sc2ccccc21 12.6 µM
CN1CCN(c2ccc(NC(=O)c3ccc4c(c3)OCCO4)cc2Cl)CC1 14.1 µM
CCNc1nc(-c2cc3ccccc3o2)cs1 3.16 µM
C/C(=N\NC(=O)OC(C)(C)C)c1ccc[nH]1 12.6 µM
O=C(CSCc1cccs1)N1CCCC1 12.6 µM
